HCV inhibitor = inhibitors of hepatitis C virus infection | 340,000 compounds, 3.4% hits | Huh7.5.1 HCVcc-Cre infection, luciferase reporter, 44 h | Potency, µM (doses to about 41.8 µM), most hits filed as inhibitors | AID 651820
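Whole-lifecycle infectious HCVcc-Cre system; cells 1,000/well, compound then virus (~0.5 moi) added 4 h after plating, 44 h culture. Luciferase read 15 sec following 15 min substrate incubation, room temp.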
MARV entry inh = Marburg virus entry inhibition. AID 540276. 300,000 compounds, 1.8% hits. Potency, µM (series often up to 37.8 µM), actives largely listed as inhibitors. Marburg virus pseudotyped entry inhibition, cell reporter; calls by dose curve; tested in HEK293 cells
HCMV inh = human cytomegalovirus inhibition | HFF cells, HCMV-luciferase reporter, 72 h; hits give low values | activity change, negative = inhibition, % at 57.5 µM | 410,000 compounds, 4.5% hits | AID 1259415; in the data active means activity change below about -60%; inconclusive means no clear call, values can overlap the other calls; inactive means above about -39%
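Two compound doses tested in HFFs infected with HCMV-luciferase, MOI 1 PFU/cell, 72 h at 37C. Lysate luminescence read with OneGlo; data normalized against buffer-only and 10uM Salinomycin inhibitor controls.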
Pf growth 48h = inhibits P. falciparum growth in the first generation, 48 h. P. falciparum luciferase growth in erythrocytes, 48 h. Potency, µM (top dose mostly 28.7 µM), most hits filed as inhibitors. 310,000 compounds, 5.9% hits. AID 504832
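Growth was read as firefly luciferase luminescence after a 48 h, 37 C, 5% CO2 exposure of compounds to reporter-bearing P. falciparum cultures (0.1% parasitemia, 2% hematocrit final) in Albumax-supplemented RPMI 1640.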
LASV entry inh = Lassa virus entry inhibition. Lassa virus pseudotype entry inhibition, cell reporter. Potency, µM (titrated, usually from 37.9 µM), actives largely listed as inhibitors. 300,000 compounds, 1.2% hits; calls by dose curve; tested in HEK293 cells; further: nearly all actives have a fitted effect of over 50% in size
Pf growth 96h = inhibits malaria parasite growth, 96 h. P. falciparum luciferase reporter growth, 96 h. Potency, µM (titrated, usually from 28.7 µM), hits mostly inhibitors. 320,000 compounds, 6.9% hits
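Cell-based qHTS: luciferase-tagged P. falciparum in erythrocytes (2% hematocrit, 0.05% parasitemia final) incubated with compounds for 96 hours, 37 C, 5% CO2; luciferase detection reagent then added and luminescence measured.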
Hits are given with their value; 0 = inactive; ? = inconclusive; - = no result shown; + = active, no number; [ ] = another dose, or the depositor's remark. Rows were chosen to be rich in hits. Some 14% of all compounds tested hit in one or more screens of this group. Unless noted, the call rests on the fitted dose curve; in most records, active means well fitted inhibition curve with a large enough effect; inconclusive means small, poorly fitted or top-dose-only effect, or another doubt; inactive means no such curve, though single readings can be large or run the other way.

SMILES	HCV inhibitor	MARV entry inh	HCMV inh	Pf growth 48h	LASV entry inh	Pf growth 96h
Cc1cccc(C(=O)Nc2ccccc2NC(=O)c2cccc(C)c2)c1	?	0	-61	0[0.00184 µM]	0	0
CCN1C(=O)[C@H]2[C@@H](c3ccc(-c4ccccc4)cc3)N3CCCC[C@@]3(C(=O)OC)[C@H]2C1=O	0	-	0	10.4µM	-	?
O=C(COC(=O)c1cc([N+](=O)[O-])ccc1N1CCOCC1)Nc1ccc(Cl)cc1	?	0	0	0	0	0
Cc1nc2ccccc2n1CCc1nc2c3ccccc3nc(SCc3cccc(F)c3)n2n1	-	-	0	-	0	-
CCn1c(=N)n(CCOc2ccc(Br)cc2)c2ccccc21	-	-	-101	-	0	-
Cc1cccc2nc(-c3cccc(NS(=O)(=O)c4ccccc4)c3)cn12	-	0	0	-	0	-
CCOC(=O)C1=C(C)C2C3C(=O)N(c4cc(C)ccc4C)C(=O)C3C1(C)C1C(=O)N(c3cc(C)ccc3C)C(=O)C21 (stereo not drawn)	0	0	0	13.1µM	0	?
O=C(Nc1ccc(N2CCCCCC2)cc1)c1cccc(S(=O)(=O)N2CCOCC2)c1	2.5µM	?	-74	13µM	?	10µM
CC(C)CCNC(=O)c1onc(CSc2ccc(F)cc2)c1C(=O)NCCC(C)C	0	-	0	4.1µM	-	?
Cc1cccc(Cn2cccc2CNS(=O)(=O)c2ccccc2F)c1	-	-	0	-	0	-
CC(C)Nc1ccc(-c2nc(-c3ccncc3)no2)cc1[N+](=O)[O-]	-	0	0	-	0	-
Cc1cccc2nc(CSc3nc4[nH]ncc4c(=O)n3-c3ccccc3Cl)cc(=O)n12	?	?	0	9.3µM	0	9.3µM
COc1cc(OC)cc(-c2nc3ccccc3c(=O)n2OC(=O)c2ccccc2C)c1	0	?	0	0	11.2µM	0
CN(C)CCCn1cnc2c(c1=N)C(c1ccccc1)c1ccc3ccccc3c1O2 (stereo not drawn)	8.91µM	-	-98.5	1.47µM	-	2.08µM
COc1ccc(-c2cn3c(n2)sc2cc(C(=O)NCCc4ccc(OC)cc4OC)ccc23)cc1	-	-	-	-	0	-
Cc1ccc(C)c(NC(=O)C(Sc2nc3ccc(C)cc3[nH]2)c2ccccc2)c1 (stereo not drawn)	?	8.9µM	-74	?	?	?
Cc1ccc(C)c(NS(=O)(=O)c2ccc3oc(=O)c4ncn(C)c4c3c2)c1	-	-	0	-	0	-
COc1ccc(NC(=O)CCNS(=O)(=O)c2ccc3c(c2)CCCC(=O)N3)cc1	-	-	0	-	0	-
O=C(NCCC1=CCCCC1)c1ccc2c(c1)N(Cc1cccc(Cl)c1)C(=O)c1ccccc1S2=O (stereo not drawn)	-	-	-63	-	0	-
COC(=O)[C@@]12CCCN1[C@H](c1ccc(-c3ccc(OC)cc3)cc1)[C@@H]1C(=O)N(C)C(=O)[C@@H]12	?	-	0	5.86µM	-	9.28µM
COCCCNC(=O)C1CCN(Cc2nc(-c3ccc(OC)c(OC)c3)oc2C)CC1	-	0	0	-	0	-
CCNc1nc(NCC)n2c(SC(C(=O)Nc3cc(C)ccc3C)c3ccccc3)nnc2n1 (stereo not drawn)	?	0	0	?	0	12µM
CCOC(=O)c1ccccc1NC(=O)Cn1c(=O)n(-c2cccc(C)c2)c(=O)c2c1c1cc(C)ccc1n2C	-	0	0	-	?	-
Cc1[nH]n(-c2ccccc2)c(=O)c1C(C[N+](=O)[O-])c1ccccc1Cl (stereo not drawn)	0	0	0	0	0	-
O=C(Nc1nccs1)c1cccc(NC(=O)C2CC2)c1	0	0	0	0	0	13µM
SMILES	HCV inhibitor	MARV entry inh	HCMV inh	Pf growth 48h	LASV entry inh	Pf growth 96h
COc1cc(NC(=O)Cc2ccc(OC)c(S(=O)(=O)N3CCOCC3)c2)c(OC)cc1Cl	?	0	0	?	0	15µM
COc1ccc(OC)c(NC(=O)Cc2ccc(NC3=NC4CS(=O)(=O)CC4S3)cc2)c1 (stereo not drawn)	0	-	0	0	-	12µM
COc1ccccc1C1C=C(c2ccc(C)cc2)Nc2nnnn21 (stereo not drawn)	?	0	0	0	0	?
COc1cc2c(cc1OC)C(c1cccs1)N(C(=O)c1ccc(S(=O)(=O)N(C)C)cc1)CC2 (stereo not drawn)	?	-	0	10µM	-	13µM
CC(C)(C)n1nnnc1C(c1cccnc1)N(Cc1ccccc1)Cc1cccs1 (stereo not drawn)	?	?	-85.3	0.828µM	?	0.165µM
O=C(c1cccs1)N(CCN1CCCCC1)CC1CCCN(C2CCCC2)C1 (stereo not drawn)	?	-	0	0	-	?
Cc1cc(C)cc(NC(=O)COc2ccc3c(C)c(Cc4ccccc4)c(=O)oc3c2)c1	0	0	-	8.3µM	0	?
COc1ccc(N2C(=O)CC2(/C=C/c2ccccc2OC)C(=O)NC2CCCC2)cc1 (stereo not drawn)	0	0	0	12µM	0	0
COc1ccccc1NC(=O)c1cnn(-c2ccccc2)c1-n1cccc1	-	0	0	-	?	-
CCN(CCC#N)c1ccc(/C=N/Nc2nc(C)cc(=O)[nH]2)c(C)c1	?	0	0	0	0	?
COc1ccc(-c2c(C#N)c(SCc3c(C)noc3C)nc3c2C(=O)CC(C)(C)C3)cc1	0	0	0	0	0	0

Bioassay records deposited in PubChem BioAssay by National Center for Advancing Translational Sciences (NCATS).
